Test results reported in PubChem BioAssay (Tox21).
Inconclusive results are not listed. Active and inactive are the calls of the source. Calls follow the shape of the dose curve; as a rule, active = well fitted curve in the direction sought with a large enough effect in the repeat runs; inconclusive = weak or mixed curves; inactive = no such curve, though single readings can be large; an effect the other way counts as inactive or inconclusive.

What was measured:
[1] = qHTS RealTime-Glo MT Cell Viability Assay in HepG2 cells - 24 hour (AID 1224867); conditions: RealTime-Glo luminescence; series mostly up to 76.8 µM; also: nearly all actives have a fitted effect of over 50% in size
How it was run: (§1)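 HepG2 cells (600/well) were dispensed with RealTime-Glo reagents, incubated 5 h at 37 °C, then treated with compounds in DMSO for up to 40 h. Nonlytic NanoLuc luminescence reflecting viable cells was read at each stated time point.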

[2] = A CellTox Green Cytotoxicity Assay to monitor cytotoxicity in HEK293 cells - 0 hour (AID 1224869); conditions: CellTox Green fluorescence; series mostly up to 76.8 µM; also: nearly all actives have a fitted effect of over 50% in size
How it was run: (§2)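 Dead-cell fluorescence measured kinetically: asymmetric cyanine dye, HEK293, 600 cells/well, 5 h settle, 23 nL cpd/DMSO, 37 C, reads 0–40 h every 8 h.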

[3] = qHTS RealTime-Glo MT Cell Viability Assay in HepG2 cells - 40 hour (AID 1224870); conditions: RealTime-Glo luminescence; series mostly up to 76.8 µM; also: nearly all actives have a fitted effect of over 50% in size
How it was run: (§3)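 HepG2 cells mixed with RealTime-Glo MT reagents (NanoLuc plus cell-permeant prosubstrate) were seeded at 600 cells/well, incubated 5 h at 37 C/5% CO2, then pinned with compounds in DMSO; nonlytic luminescence tracked viability during 40 h treatment.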

[4] = A CellTox Green Cytotoxicity Assay to monitor cytotoxicity in HEK293 cells - 40 hour (AID 1224871); conditions: CellTox Green fluorescence; series mostly up to 76.8 µM; also: nearly all actives have a fitted effect of over 45% in size
How it was run: as §2

[5] = qHTS RealTime-Glo MT Cell Viability Assay in HEK293 cells - 16 hour (AID 1224872); conditions: RealTime-Glo luminescence; series mostly up to 76.8 µM; also: top concentration of the series differs between compounds; nearly all actives have a fitted effect of over 50% in size
How it was run: (§4)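 HEK293 cells seeded with NanoLuc/prosubstrate reagent, rested 5 h at 37 C, then dosed and kept at 37 C up to 40 h. Nonlytic real-time luminescence from viable cells read at 0, 8, 16, 24, 32 and 40 h.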

[6] = qHTS RealTime-Glo MT Cell Viability Assay in HepG2 cells - 8 hour (AID 1224873); conditions: RealTime-Glo luminescence; series mostly up to 76.8 µM; also: nearly all actives have a fitted effect of over 55% in size
How it was run: as §3

[7] = qHTS RealTime-Glo MT Cell Viability Assay in HEK293 cells - 40 hour (AID 1224874); conditions: RealTime-Glo luminescence, hits give low values; also: nearly all actives have a fitted effect of over 50% in size
How it was run: (§5)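 600 HEK293 cells per well, dispensed already mixed with RealTime-Glo MT reagents. Compound dosing came 5 h later. The same wells were read for luminescence at 0, 8, 16, 24, 32 and 40 h of exposure at 37 C.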

[8] = A CellTox Green Cytotoxicity Assay to monitor cytotoxicity in HEK293 cells - 24 hour (AID 1224875); conditions: CellTox Green fluorescence; series mostly up to 76.8 µM; also: nearly all actives have a fitted effect of over 45% in size
How it was run: as §2

[9] = A CellTox Green Cytotoxicity Assay to monitor cytotoxicity in HepG2 cells - 16 hour (AID 1224876); conditions: CellTox Green fluorescence; series mostly up to 76.8 µM; also: nearly all actives have a fitted effect of over 45% in size
How it was run: (§6)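 First, HepG2 cells (600/well) mixed with reagent were plated; second, after 5 h at 37 C they received compounds via pintool; third, fluorescence was measured at 0 h through 40 h at 8 h intervals.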

[10] = qHTS RealTime-Glo MT Cell Viability Assay in HepG2 cells - 32 hour (AID 1224877); conditions: RealTime-Glo luminescence; series mostly up to 76.8 µM; also: nearly all actives have a fitted effect of over 55% in size
How it was run: as §1

[11] = A CellTox Green Cytotoxicity Assay to monitor cytotoxicity in HepG2 cells - 24 hour (AID 1224878); conditions: CellTox Green fluorescence; series mostly up to 76.8 µM; also: nearly all actives have a fitted effect of over 45% in size
How it was run: as §6

[12] = A CellTox Green Cytotoxicity Assay to monitor cytotoxicity in HepG2 cells - 40 hour (AID 1224879); conditions: CellTox Green fluorescence; series mostly up to 76.8 µM; also: nearly all actives have a fitted effect of over 40% in size
How it was run: as §6

[13] = qHTS RealTime-Glo MT Cell Viability Assay in HEK293 cells - 0 hour (AID 1224880); conditions: RealTime-Glo luminescence; series mostly up to 76.8 µM
How it was run: as §5

[14] = A CellTox Green Cytotoxicity Assay to monitor cytotoxicity in HEK293 cells - 32 hour (AID 1224881); conditions: CellTox Green fluorescence; series mostly up to 76.8 µM; also: nearly all actives have a fitted effect of over 40% in size
How it was run: as §2

[15] = A CellTox Green Cytotoxicity Assay to monitor cytotoxicity in HepG2 cells - 0 hour (AID 1224882); conditions: CellTox Green fluorescence; series mostly up to 76.8 µM; also: nearly all actives have a fitted effect of over 35% in size
How it was run: as §6

[16] = A CellTox Green Cytotoxicity Assay to monitor cytotoxicity in HepG2 cells - 32 hour (AID 1224883); conditions: CellTox Green fluorescence; series mostly up to 76.8 µM; also: nearly all actives have a fitted effect of over 50% in size
How it was run: as §6

[17] = A CellTox Green Cytotoxicity Assay to monitor cytotoxicity in HEK293 cells - 8 hour (AID 1224884); conditions: CellTox Green fluorescence; series mostly up to 76.8 µM; also: nearly all actives have a fitted effect of over 35% in size
How it was run: as §2

[18] = qHTS RealTime-Glo MT Cell Viability Assay in HepG2 cells - 16 hour (AID 1224885); conditions: RealTime-Glo luminescence; series mostly up to 76.8 µM; also: nearly all actives have a fitted effect of over 50% in size
How it was run: as §1

[19] = qHTS RealTime-Glo MT Cell Viability Assay in HEK293 cells - 24 hour (AID 1224886); conditions: RealTime-Glo luminescence; series mostly up to 76.8 µM
How it was run: as §4

[20] = qHTS RealTime-Glo MT Cell Viability Assay in HEK293 cells - 32 hour (AID 1224868); conditions: RealTime-Glo luminescence; series mostly up to 76.8 µM
How it was run: as §4
% is scaled to controls: 0 for no effect and ±100 for the full control effect.

CC(C)(C)OC=O
inactive: outcome [1] | outcome [2] | outcome [3] | Potency [4] | outcome [5] | outcome [6] | max response [7] 8.37% | Potency [8] | Potency [9] | outcome [10] | Potency [11] | Potency [12] | Potency [13] | Potency [14] | Potency [15] | Potency [16] | Potency [17] | outcome [18] | outcome [19]

CCC(=O)OCCOc1ccccc1
inactive: outcome [1] | outcome [2] | outcome [3] | Potency [4] | outcome [5] | outcome [6] | max response [7] 5.48% | Potency [8] | Potency [9] | outcome [10] | Potency [11] | Potency [12] | Potency [13] | Potency [14] | Potency [15] | Potency [16] | Potency [17] | outcome [18] | outcome [19]

CCCCc1ccc(Cl)cc1
inactive: outcome [1] | outcome [20] | outcome [3] | Potency [4] | outcome [5] | outcome [6] | max response [7] 8.05% | Potency [8] | Potency [9] | outcome [10] | Potency [11] | Potency [12] | Potency [13] | Potency [14] | Potency [15] | Potency [16] | Potency [17] | outcome [18] | outcome [19]

C=CC(C)(CCC=C(C)C)OC(=O)C(C)C (configuration not stated)
inactive: outcome [1] | outcome [20] | outcome [3] | Potency [4] | outcome [5] | outcome [6] | max response [7] 0.514% | Potency [8] | Potency [9] | outcome [10] | Potency [11] | Potency [12] | Potency [13] | Potency [14] | Potency [15] | Potency [16] | Potency [17] | outcome [18] | outcome [19]

CCCOc1ccc(C(=O)OCCN(CC)CC)cc1N
inactive: outcome [1] | outcome [20] | outcome [3] | Potency [4] | outcome [6] | max response [7] 0.981% | Potency [8] | Potency [9] | outcome [10] | Potency [11] | Potency [12] | Potency [13] | Potency [14] | Potency [15] | Potency [16] | Potency [17] | outcome [18] | outcome [19]

CC(C)C(=O)Nc1cccc(C2CN3CCSC3=N2)c1 (configuration not stated)
inactive: outcome [1] | outcome [20] | outcome [3] | Potency [4] | outcome [5] | outcome [6] | max response [7] 0.0338% | Potency [8] | Potency [9] | outcome [10] | Potency [11] | Potency [12] | Potency [13] | Potency [14] | Potency [15] | Potency [16] | Potency [17] | outcome [18] | outcome [19]

CC(C)OCCO
inactive: outcome [1] | outcome [20] | outcome [3] | Potency [4] | outcome [5] | outcome [6] | max response [7] 4.69% | Potency [9] | outcome [10] | Potency [11] | Potency [12] | Potency [13] | Potency [14] | Potency [15] | Potency [16] | Potency [17] | outcome [18] | outcome [19]

O=S(=O)(O)c1ccc(Cl)cc1
inactive: outcome [1] | outcome [20] | outcome [3] | Potency [4] | outcome [5] | outcome [6] | max response [7] 0.949% | Potency [8] | outcome [10] | Potency [11] | Potency [12] | Potency [13] | Potency [14] | Potency [15] | Potency [16] | Potency [17] | outcome [18] | outcome [19]

CC(=O)Nc1ccc(OCCOCCOc2ccc(NC(C)=O)cc2)cc1
inactive: outcome [1] | outcome [2] | outcome [3] | Potency [4] | outcome [5] | outcome [6] | max response [7] -1.67% | Potency [8] | Potency [9] | outcome [10] | Potency [11] | Potency [12] | Potency [13] | Potency [14] | Potency [15] | Potency [16] | Potency [17] | outcome [18] | outcome [19]

C=COCCCCO
inactive: outcome [1] | outcome [20] | outcome [3] | Potency [4] | outcome [5] | outcome [6] | max response [7] -1.03% | Potency [8] | outcome [10] | Potency [12] | Potency [13] | Potency [14] | Potency [15] | Potency [16] | Potency [17] | outcome [18] | outcome [19]

CCCC(=O)C(CC)Sc1ccoc1C (configuration not stated)
inactive: outcome [1] | outcome [20] | outcome [3] | outcome [5] | max response [7] -5.27% | Potency [8] | Potency [9] | outcome [10] | Potency [13] | Potency [15] | Potency [17] | outcome [19]

CCCC(=O)CC
inactive: outcome [1] | outcome [2] | outcome [3] | Potency [4] | outcome [5] | outcome [6] | max response [7] 11.6% | Potency [8] | Potency [9] | outcome [10] | Potency [11] | Potency [12] | Potency [13] | Potency [14] | Potency [15] | Potency [16] | Potency [17] | outcome [18] | outcome [19]

CN(C)c1ccncc1
inactive: outcome [1] | outcome [2] | outcome [3] | Potency [4] | outcome [5] | outcome [6] | max response [7] -16.5% | Potency [8] | Potency [9] | outcome [10] | Potency [11] | Potency [12] | Potency [13] | Potency [14] | Potency [15] | Potency [16] | Potency [17] | outcome [18] | outcome [19]

CC(=O)/C=C/C=C1/C2CCC(C2)C1(C)C (configuration not stated)
inactive: outcome [1] | outcome [2] | outcome [3] | Potency [4] | outcome [5] | outcome [6] | max response [7] -0.661% | Potency [8] | Potency [9] | outcome [10] | Potency [12] | Potency [13] | Potency [14] | Potency [15] | Potency [16] | Potency [17] | outcome [18] | outcome [19]

O=c1c(O)c(O)c1=O
inactive: outcome [1] | outcome [20] | outcome [3] | Potency [4] | outcome [5] | outcome [6] | max response [7] -0.875% | Potency [8] | Potency [9] | outcome [10] | Potency [11] | Potency [12] | Potency [13] | Potency [14] | Potency [15] | Potency [16] | Potency [17] | outcome [18] | outcome [19]
